Only some compounds are listed: those with a hit (about 22% of all), similar ones and a draw of the others.
CYP2C19 activ = cytochrome P450 2C19 (human) activation; P33261; recombinant CYP2C19, luciferin-H EGE luminescence; stronger effect = higher value; 0 = fully inhibited enzyme, 1 = untreated enzyme; activation factor at 5 µM; 96,000 tested, under 10 active; AID 1025;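 active means activation factor of at least 2 at 5 µM in the primary screen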
Target sequence (P33261 whole entry, looked up): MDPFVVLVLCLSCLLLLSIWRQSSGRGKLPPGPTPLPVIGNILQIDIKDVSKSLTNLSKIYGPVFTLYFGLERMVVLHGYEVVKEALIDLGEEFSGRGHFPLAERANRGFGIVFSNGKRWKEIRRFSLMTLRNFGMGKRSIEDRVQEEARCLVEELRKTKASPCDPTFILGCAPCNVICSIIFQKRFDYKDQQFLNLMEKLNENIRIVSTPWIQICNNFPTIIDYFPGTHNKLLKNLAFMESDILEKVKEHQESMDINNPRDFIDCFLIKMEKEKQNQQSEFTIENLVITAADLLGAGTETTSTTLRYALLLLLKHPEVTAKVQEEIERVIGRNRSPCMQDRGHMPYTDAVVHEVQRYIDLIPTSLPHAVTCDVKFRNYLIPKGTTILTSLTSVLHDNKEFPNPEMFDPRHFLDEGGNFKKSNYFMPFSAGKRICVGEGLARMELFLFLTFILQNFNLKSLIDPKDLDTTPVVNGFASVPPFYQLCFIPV
CYP2C19 inh = inhibitors of human CYP2C19. P33261. CYP2C19 Supersomes, luciferin-H EGE luminescence, 30 min. inhibition, % at 5 µM. 96,000 compounds, 21% hits. AID 778;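 active means CYP2C19 inhibition above a set limit at 5 µM in the primary screen, cut at about 50% in these data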
CYP2C9 activ = activators of human CYP2C9 | P11712 | recombinant CYP2C9, luciferin-H conversion, luminescence; stronger effect = higher value; factor 1 = untreated enzyme, 0 = blocked | activation factor at 5 µM | 96,000 compounds, 1.4% hits;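 active means activation factor of 2 or more for CYP2C9 at a 5 µM dose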
CYP2C9 inh = inhibitors of human CYP2C9 | 96,000 compounds, 20% hits | P11712 | inhibition, % at 5 µM | CYP2C9 Supersomes, luciferin-H conversion, luminescence;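 active means blocking of liver enzyme CYP2C9 beyond about 50% at 5 µM, limit read from the data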
Measles CPE = protection of cells from measles virus; Measles virus-infected cells, CPE protection, absorbance; protection (pct of control), % at 4 µM; 140,000 compounds, 1.5% hits; in the data active means protection mostly above about 24%, no sharp cut-off; inactive means mostly below about 26%
Of the large screens only hits and unclear results are named; the others gave an inactive call.

CS(=O)(=O)N1CCC(C(=O)N2CCC(Cc3ccccc3)CC2)CC1	none
C/C(CC(=O)Nc1ccc(OCc2ccccc2)cc1)=N\NC(=O)C(=O)Nc1cccc(C)c1	none (no result: CYP2C19 activ, CYP2C19 inh, CYP2C9 activ, CYP2C9 inh)
COc1cc(NS(=O)(=O)c2ccc(C)c(C)c2)c(OC)cc1Cl	CYP2C19 inh 100.4, CYP2C9 inh 94.6
Oc1ccc(NCc2ccccc2OCc2ccccc2F)cc1	CYP2C19 inh 52
COc1cc(C2Nc3ccccc3C(=O)N2c2ccccc2)ccc1O (configuration not stated)	CYP2C9 inh 74.7
COc1ccc(C(=O)N(Cc2nc(-c3ccc(C)cc3)no2)C2CCCCC2)cc1OC	CYP2C19 inh 81.5, CYP2C9 inh 81.2
c1ccn2c(CNc3ncnc4sccc34)nnc2c1	none (no result: CYP2C19 activ, CYP2C19 inh, CYP2C9 activ, CYP2C9 inh)
Cc1ccc(S(=O)(=O)NCCCCCC(=O)Nc2cccc(C)c2)cc1	none (no result: CYP2C19 activ, CYP2C19 inh, CYP2C9 activ, CYP2C9 inh)
CC1CN(C)C(c2ccccc2)C(C)C12NC(=O)NC2=O (configuration not stated)	none
Cc1ccc(C(=O)NNC(=O)c2cccnc2SCc2cccc([N+](=O)[O-])c2)cc1	none (no result: CYP2C19 activ, CYP2C19 inh, CYP2C9 activ, CYP2C9 inh)
COC(=O)c1c(C)oc2ccc(NS(=O)(=O)c3cccs3)cc12	CYP2C19 inh 97, CYP2C9 inh 92
CCOC(=O)c1c(N)sc(C(O)(C(F)(F)F)C(F)(F)F)c1-c1ccc(OC)cc1OC	CYP2C19 inh 54.9, CYP2C9 inh 71.9
O=C(C1CCN(S(=O)(=O)c2ccc(F)cc2)CC1)N1CC=C(c2ccccc2)CC1	none
Cn1ccs/c1=N\S(=O)(=O)c1ccc(F)cc1	none
COc1ccc(CCC(N)=O)cc1OC	Measles CPE 27
Cc1ccc(C(=O)COC(=O)CCc2ccc(S(=O)(=O)N3CCCCC3)cc2)cc1	none (no result: CYP2C19 activ, CYP2C19 inh, CYP2C9 activ, CYP2C9 inh)
CCCN(CCC)C(=O)Cn1c(=O)n(CCCCC(=O)NC2CCCC2)c(=O)c2ccccc21	none
Cn1c(=S)[nH]c2[nH]c(=O)cnc2c1=O	none (no result: CYP2C19 activ, CYP2C19 inh, CYP2C9 activ, CYP2C9 inh)
O=C(NCc1ccccn1)c1nnc(Cc2ccc(Cl)cc2)o1	none (no result: CYP2C19 activ, CYP2C19 inh, CYP2C9 activ, CYP2C9 inh)
Cc1cc(NC(=O)CS(=O)(=O)c2cn(Cc3ccc(F)cc3)c3ccccc23)no1	none
COc1ccc(C(=O)N2CCN=C2SCc2cccnc2)c(OC)c1	CYP2C19 inh 88, CYP2C9 inh 62
CC1CCCN(C(=S)Nc2ccc3nc4n(c(=O)c3c2)CCCCC4)C1 (configuration not stated)	none (no result: CYP2C19 activ, CYP2C19 inh, CYP2C9 activ, CYP2C9 inh)
NC(=O)CSc1nc(N)c2c3c(sc2n1)CCCCC3	CYP2C19 inh 67
COc1ccc(-c2onc(C)c2-c2ccccc2)c(O)c1	CYP2C19 inh 96.0
N#CC1=C(N)NC(SCC(=O)Nc2ccccc2)=C(C#N)C12CCCCC2	none (no result: CYP2C19 activ, CYP2C19 inh, CYP2C9 activ, CYP2C9 inh)
Cc1cc(C)nc(NS(=O)(=O)c2ccc(N/C=C/C(=O)c3ccc(Cl)c(Cl)c3)cc2)n1	Measles CPE 44 (no result: CYP2C19 activ, CYP2C19 inh, CYP2C9 activ, CYP2C9 inh)
Cc1cccc(C(=O)N2CCN(c3ncnc4c3cnn4-c3ccccc3)CC2)c1	none (no result: CYP2C19 activ, CYP2C19 inh, CYP2C9 activ, CYP2C9 inh)
CCOc1ccc2nc(NC(=O)CN3CCC(n4nnc5cc(C(F)(F)F)ccc54)CC3)sc2c1	none
CC(C)(C)C(=O)Nc1ccc(-c2cn3ccsc3n2)cc1	none
CCOc1ccc(N(C(C)C(=O)NCc2ccco2)S(C)(=O)=O)cc1 (configuration not stated)	CYP2C19 inh 78, CYP2C9 inh 54
CCCN1Cc2cccc(C(=O)Nc3ccc(-c4nc5ccccc5[nH]4)cc3)c2C1=O	none (no result: CYP2C19 activ, CYP2C19 inh, CYP2C9 activ, CYP2C9 inh)
COc1ccc2occ(C(=O)c3cccs3)c2c1	CYP2C19 inh 75, CYP2C9 inh 53
CN(C)S(=O)(=O)Nc1ccc(Br)cc1F	none
CC1CCN(CC(=O)N2CCCc3c2c(=O)oc2ccc(OCc4ccccc4)cc32)CC1	CYP2C19 inh 53, CYP2C9 inh 90
COC(=O)c1cccc(S(=O)(=O)N2CCC(n3nnc4cc(F)ccc43)CC2)c1	none
Cc1ccc(C(C(=O)NCc2ccccc2)N(Cc2cccs2)C(=O)c2ccc3c(c2)OCCO3)cc1 (configuration not stated)	none (no result: CYP2C19 activ, CYP2C19 inh, CYP2C9 activ, CYP2C9 inh)
CCN1C(=O)/C(=C/c2ccc(C)o2)N(C)C1=S	none (no result: CYP2C19 activ, CYP2C19 inh, CYP2C9 activ, CYP2C9 inh)
COc1ccccc1CNC(=O)c1ccccc1OC	CYP2C19 inh 77, CYP2C9 activ 3.8
Cc1cc(NS(=O)(=O)c2ccc(NC(=O)CCCOc3ccc(Cl)cc3)cc2)no1	CYP2C9 inh 58
CCOc1cc([C@H]2[C@@H]3CCCC[C@]3(O)CCN2CC(=O)NCc2ccco2)ccc1O	CYP2C19 inh 56, CYP2C9 inh 54
Cc1nc([N+](=O)[O-])c(N2CCN(Cc3ccccc3)CC2)n1Cc1ccccc1	CYP2C19 inh 54, CYP2C9 inh 57
CN(c1ccc(C(=O)N2CCCCC2)cc1)S(=O)(=O)c1ccccc1	none
Cc1c(NC(=O)c2ccc3ncccc3c2)c(=O)n(-c2ccccc2)n1C	none
O=C(OCc1nc2ccccc2c(=O)[nH]1)c1cccs1	CYP2C19 inh 58.1, CYP2C9 inh 59.2
COc1ccc(-c2nc(CSCC(=O)NCc3ccc4c(c3)OCO4)c(C)o2)cc1OC	CYP2C19 inh 65, CYP2C9 inh 53
Cn1c(=O)c2c(nc(-n3ccnc3)n2Cc2ccccc2)n(C)c1=O	none
CCn1ccc(C(=O)Nc2ccc(S(=O)(=O)Nc3ccccc3OC)cc2)n1	CYP2C19 inh 81, CYP2C9 inh 82
CC12CCC(C(=O)Nc3cc(Cl)ccc3Cl)(C(Br)C1=O)C2(C)C (configuration not stated)	none (no result: CYP2C19 activ, CYP2C19 inh, CYP2C9 activ, CYP2C9 inh)
CSc1nnc(-c2cccc(C)c2)n1N	none
COc1ccc(-c2noc(C)c2-c2ccc3ccccc3n2)c(O)c1	CYP2C19 inh 100.2, CYP2C9 inh 72.0
COc1ccc(OC)c(C(=O)c2coc3ccc(OC(C)=O)cc23)c1	none (no result: CYP2C19 activ, CYP2C19 inh, CYP2C9 activ, CYP2C9 inh)
CCOC(=O)C1CN(S(=O)(=O)c2ccc(C)cc2)C1	none
N#CC12CCCCC1CC1CCCCC1(C#N)N2Cc1cccnc1 (configuration not stated)	Measles CPE 113
CCOC(=O)c1nn(-c2ccc(C)cc2)c(C)c1C(C)=O	CYP2C19 inh 87.6
Cc1ccc(C)c(OCC(=O)Nn2c(C)nc3ccccc3c2=O)c1	CYP2C9 inh 78
O=c1cc2[nH]c3ccccc3c(=O)n2nc1-c1ccccc1	CYP2C9 inh 71
CC(C)CNC(=O)/C=C/c1cccs1	none (no result: CYP2C19 activ, CYP2C19 inh, CYP2C9 activ, CYP2C9 inh)
O=C(CS(=O)(=O)Cc1ccccc1)N1CCc2ccccc21	CYP2C9 activ 2.1
CCOc1ccccc1NC(=O)C(OC(=O)c1ccc(N(C)C)cc1)c1ccccc1 (configuration not stated)	none (no result: CYP2C19 activ, CYP2C19 inh, CYP2C9 activ, CYP2C9 inh)
COCCN(C(=O)Cc1cccs1)C(C(=O)NCc1ccc(OC)cc1)c1ccc(OC)cc1 (configuration not stated)	CYP2C9 inh 65, Measles CPE 40
O=c1c2c3nc4ccccc4nc3n(Cc3ccccc3)c2ncn1Cc1ccco1	CYP2C9 inh 60.9
COc1ccc(C2(CNC(=O)CCC(=O)O)CCCC2)cc1	none
O=C(CS(=O)c1cccc(Cl)c1)Nc1ccccc1Cl (configuration not stated)	CYP2C19 inh 60, CYP2C9 activ 2.6
CCn1c(SCc2ccc(C#N)cc2)nnc1-c1ccc(S(=O)(=O)N2CCCCC2)cc1	none
O=C(Nc1nnc(C23CC4CC(CC(C4)C2)C3)s1)c1ccco1	none
CCn1c2ccccc2c2cc(/C=N/n3cnnc3)ccc21	CYP2C19 inh 97, CYP2C9 inh 74
COC(=O)c1ccccc1NC(=O)CN1CCC(n2nnc3cc(C)ccc32)CC1	none (no result: Measles CPE)
O=C(CSc1cn(Cc2ccccc2)c2ccccc12)N1CCOCC1	CYP2C19 inh 88
O=c1[nH]c2ccccc2n1Cc1ccc(Cl)cc1	CYP2C19 inh 72.8
CCCCNC(=S)NNC(=O)c1sccc1C	CYP2C19 inh 87.7
O=C(CC1Nc2ccccc2NC1=O)NC1CCCCC1 (configuration not stated)	CYP2C9 activ 2.2
